An excerpt weighted towards active compounds, which were near 22% of everything screened.
Measles CPE = protection of cells from measles virus; 1.5% of 140,000 active; Measles virus-infected cells, CPE protection, absorbance; protection (pct of control), % at 4 µM; in the data active = protection mostly above about 24%, no sharp cut-off; inactive = mostly below about 26%
CYP2C19 activ = increases human CYP2C19 enzyme activity; activation factor at 5 µM; recombinant CYP2C19, luciferin-H EGE luminescence; active compounds read high; 0 = fully inhibited enzyme, 1 = untreated enzyme; 96,000 tested, under 10 active;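 active = activation factor of at least 2 at 5 µM in the primary screen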;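 also: 0 = wells with 2.5 mM tranylcypromine and 1 = vehicle-only wells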
CYP2C9 inh = blocks human cytochrome P450 2C9. P11712. CYP2C9 Supersomes, luciferin-H conversion, luminescence. inhibition, % at 5 µM. 20% of 96,000 active;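 active = blocking of liver enzyme CYP2C9 beyond about 50% at 5 µM, limit read from the data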
Target sequence (P11712 whole entry, looked up): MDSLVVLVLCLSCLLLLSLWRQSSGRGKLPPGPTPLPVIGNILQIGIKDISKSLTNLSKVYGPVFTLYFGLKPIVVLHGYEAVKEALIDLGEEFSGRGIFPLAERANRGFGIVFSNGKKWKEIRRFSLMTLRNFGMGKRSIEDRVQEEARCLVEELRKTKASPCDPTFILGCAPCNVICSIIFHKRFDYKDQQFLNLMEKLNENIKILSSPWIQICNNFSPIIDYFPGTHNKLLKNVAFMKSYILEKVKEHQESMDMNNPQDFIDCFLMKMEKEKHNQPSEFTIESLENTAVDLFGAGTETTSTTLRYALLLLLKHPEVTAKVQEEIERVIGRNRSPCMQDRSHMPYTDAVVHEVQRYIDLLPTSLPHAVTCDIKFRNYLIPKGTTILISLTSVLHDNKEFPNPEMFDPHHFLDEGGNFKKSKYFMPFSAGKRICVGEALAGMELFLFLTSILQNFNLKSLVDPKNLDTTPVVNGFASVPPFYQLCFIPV
CYP2C9 act = activators of human CYP2C9 | recombinant CYP2C9, luciferin-H conversion, luminescence; active compounds read high; factor 1 = untreated enzyme, 0 = blocked | activation factor at 5 µM | P11712 | 1.4% of 96,000 active;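 active = activation factor of 2 or more for CYP2C9 at a 5 µM dose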;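 also: 0 = sulfaphenazole-blocked wells and 1 = vehicle-only wells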
CYP2C19 inh = inhibitors of human CYP2C19; P33261; CYP2C19 Supersomes, luciferin-H EGE luminescence, 30 min; inhibition, % at 5 µM; 21% of 96,000 active; AID 778;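 active = CYP2C19 inhibition above a set limit at 5 µM in the primary screen, cut at about 50% in these data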;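 also: plate controls were negative control wells for no effect and 2.5 mM tranylcypromine positive control for full effect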
Numbers without * were called inactive.

Screening NC(=O)C(c1ccc(Cl)cc1)c1ccc(Sc2ccc(Cl)cc2)nn1 (configuration not stated) returned Measles CPE 4, CYP2C19 activ 0.4, CYP2C9 inh 44, CYP2C9 act 0.6 and CYP2C19 inh 63*.
`CC(=O)Nc1ccc(S(=O)(=O)N(CCO)Cc2ccccc2)cc1` gave Measles CPE 2, CYP2C19 activ 0.4, CYP2C9 inh 71*, CYP2C9 act 0.3 and CYP2C19 inh 56*.
C/C(=N\NC(=O)c1ccccc1)c1ccccc1Br was read as Measles CPE 22.
N#Cc1cccc(NC(=O)N2CCC(c3nc4c(nnn4Cc4cccc(Cl)c4)c(=O)[nH]3)CC2)c1 was read as Measles CPE 7, CYP2C19 activ 1.2, CYP2C9 inh -18, CYP2C9 act 1.2 and CYP2C19 inh -18.
CS(=O)(=O)N1CCN(C(=O)c2ccncc2)CC1 was read as Measles CPE 14, CYP2C19 activ 1, CYP2C9 inh 13, CYP2C9 act 0.9 and CYP2C19 inh 3.
For CCOc1ccc(OCCOCCNCCOC)cc1 the results were Measles CPE 8.
For COc1cccc(C2CC(C(F)(F)F)n3ncc(C(=O)NCC4CCCO4)c3N2)c1 (configuration not stated) the results were Measles CPE 9, CYP2C19 activ 0.7, CYP2C9 inh 60*, CYP2C9 act 0.4 and CYP2C19 inh 33.
Cc1nc(S(=O)(=O)c2ccc(Cl)cc2)nc2c1CCC2 was read as Measles CPE 2, CYP2C19 activ 0.7, CYP2C9 inh -23, CYP2C9 act 1.2 and CYP2C19 inh 26.
Screening COC(=O)c1[nH]c2cccc(Cl)c2c1NC(=O)CN(C)C1CCCCC1 returned Measles CPE 4, CYP2C19 activ 0.5, CYP2C9 inh 63*, CYP2C9 act 0.4 and CYP2C19 inh 48.
`N#Cc1c(NC(=O)CSc2ncn(-c3ccccc3)n2)sc2c1CCCC2` gave Measles CPE 3, CYP2C19 activ 0.2, CYP2C9 inh 90*, CYP2C9 act 0.1 and CYP2C19 inh 81*.
For CCOc1ccc(C(=O)CN2CCN(S(=O)(=O)c3ccc(Cl)cc3)CC2)cc1 the results were Measles CPE 4, CYP2C19 activ 0.4, CYP2C9 inh 24, CYP2C9 act 0.8 and CYP2C19 inh 58*.
For CCOC(=O)Cn1c(C)c(C#N)c2ccccc21 the results were Measles CPE 8, CYP2C19 activ 0.4, CYP2C9 inh 50*, CYP2C9 act 0.5 and CYP2C19 inh 57*.
For O=C(c1ccccc1F)N1CCN(S(=O)(=O)c2ccc3c(c2)OCCO3)CC1 the results were Measles CPE 7, CYP2C19 activ 0.1, CYP2C9 inh 49, CYP2C9 act 0.5 and CYP2C19 inh 93*.
`CC(C)C(=O)NC(=S)Nc1ccc(S(=O)(=O)Nc2ccccc2)cc1` gave Measles CPE 4.
`COc1ccc(C(=O)Cn2nnc(-c3ccccc3NC(=O)C(F)(F)F)n2)cc1` gave Measles CPE 6, CYP2C19 activ 1, CYP2C9 inh -16, CYP2C9 act 1.2 and CYP2C19 inh 2.
Screening O=C(NC1CCCCC1)N(Cc1cc2cc3c(cc2[nH]c1=O)OCCO3)C1CCCCC1 returned Measles CPE 5, CYP2C19 activ 0.5, CYP2C9 inh 75*, CYP2C9 act 0.2 and CYP2C19 inh 47.
For COC(=O)Nc1sc2c(c1C(N)=O)CCCCCC2 the results were Measles CPE 8, CYP2C19 activ 0.5, CYP2C9 inh -8, CYP2C9 act 1.1 and CYP2C19 inh 55*.
Screening CN(C)/C(=N\S(=O)(=O)c1ccccc1)c1ccc([N+](=O)[O-])cc1 returned Measles CPE 33.
Cc1ccc(C(=O)CSc2nnc(CNc3ccc(C)cc3C)o2)cc1 was read as Measles CPE 10, CYP2C19 activ 1.1, CYP2C9 inh -12, CYP2C9 act 1.1 and CYP2C19 inh -14.
`Nc1c(S(=O)(=O)c2cccs2)c2nc3ccccc3nc2n1Cc1cccs1` gave Measles CPE 5, CYP2C19 activ 1, CYP2C9 inh 33, CYP2C9 act 0.7 and CYP2C19 inh 1.
Screening CCOc1ccc(C(=O)Nn2cnnc2)cc1 returned Measles CPE 6, CYP2C19 activ 0.3, CYP2C9 inh 76*, CYP2C9 act 0.2 and CYP2C19 inh 74*.
`Cn1c(Oc2ccccc2NCc2cccc(Br)c2)cc(=O)n(C)c1=O` gave Measles CPE 3, CYP2C19 activ 0.6, CYP2C9 inh 41, CYP2C9 act 0.6 and CYP2C19 inh 45.

Screening data as filed in PubChem BioAssay.
